Data taken from PubChem BioAssay AID1159580 (chemical genetic matrix, 2015).
Out of some 5,500 compounds screened, about 2,000 (36%) were called active. Not shown: some 18% with an inconclusive outcome. This is one part of the list. Unmarked numbers belong to inactive results. Rule as the data show it: active = normalized growth mostly below about 0.91 (no sharp cut-off); inconclusive = no clear call, values can overlap the other calls; inactive = mostly above about 0.92.

Test: chemical genetic growth profiling, strain panel (AID 1159580);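 also: tested at 20 µM; growth read once vehicle control cultures reached saturation at 30 °C; 1 = growth at the plate median or of vehicle wells; lower values mean less growth of the strain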
Settings: S. cerevisiae deletion strains, growth OD
[1] = locus YHR030C, strain SLT2, stronger effect = lower value
[2] = locus YHR079C, strain IRE1, stronger effect = lower value
[3] = locus YJL095W, strain BCK1, stronger effect = lower value
[4] = locus YJR066W, strain TOR1, stronger effect = lower value
[5] = locus YLR113W, strain HOG1, stronger effect = lower value
[6] = locus YNL183C, strain NPR1, stronger effect = lower value
[7] = locus YOR231W, strain MKK1, stronger effect = lower value
[8] = locus YPL256C, strain CLN2, stronger effect = lower value

Cc1ccccc1/C=C/c1c[nH]c2ccccc12
normalized growth (locus YAR019C, strain CDC15, stronger effect = lower value): 0.937
normalized growth (locus YBL105C, strain PKC1, stronger effect = lower value): 0.961
normalized growth (locus YBR135W, strain CKS1, stronger effect = lower value): 0.946
normalized growth (locus YBR136W, strain MEC1, stronger effect = lower value): 0.954
normalized growth (locus YBR160W, strain CDC28, stronger effect = lower value): 0.951
normalized growth (locus YDL017W, strain CDC7, stronger effect = lower value): 0.955
normalized growth (locus YDL028C, strain MPS1, stronger effect = lower value): 0.963
normalized growth (locus YDL101C, strain DUN1, stronger effect = lower value): 0.953
normalized growth (locus YDL108W, strain KIN28, stronger effect = lower value): 0.949
normalized growth (locus YDL132W, strain cdc53, stronger effect = lower value): 0.942
normalized growth (locus YDL214C, strain PRR2, stronger effect = lower value): 0.902
normalized growth (locus YDR052C, strain DBF4, stronger effect = lower value): 0.95
normalized growth (locus YDR054C, strain cdc34, stronger effect = lower value): 0.985
normalized growth (locus YDR226W, strain ADK1, stronger effect = lower value): 0.949
normalized growth (locus YDR477W, strain SNF1, stronger effect = lower value): 0.924
normalized growth (locus YER123W, strain YCK3, stronger effect = lower value): 0.855
normalized growth (locus YER133W, strain GLC7, stronger effect = lower value): 0.906
normalized growth (locus YFL009W, strain cdc4, stronger effect = lower value): 0.945
normalized growth (locus YFL029C, strain CAK1, stronger effect = lower value): 0.92
normalized growth (locus YFR003C, strain YPI1, stronger effect = lower value): 0.958
normalized growth (locus YFR019W, strain FAB1, stronger effect = lower value): 0.924
normalized growth (locus YFR028C, strain CDC14, stronger effect = lower value): 0.955
normalized growth (locus YGR040W, strain KSS1, stronger effect = lower value): 0.916
normalized growth (locus YGR052W, strain FMP48, stronger effect = lower value): 0.965
normalized growth (locus YGR092W, strain DBF2, stronger effect = lower value): 0.858
normalized growth [1]: 0.921
normalized growth [2]: 0.948
normalized growth (locus YHR082C, strain KSP1, stronger effect = lower value): 0.937
normalized growth (locus YHR205W, strain SCH9, stronger effect = lower value): 0.88
normalized growth (locus YIL147C, strain SLN1, stronger effect = lower value): 0.956
normalized growth [3]: 0.946
normalized growth (locus YJL128C, strain PBS2, stronger effect = lower value): 0.906
normalized growth (locus YJL157C, strain FAR1, stronger effect = lower value): 0.895
normalized growth (locus YJR016C, strain ILV3, stronger effect = lower value): 0.952
normalized growth (locus YJR066W, strain TOR1 (second series), stronger effect = lower value): 0.882
normalized growth [4]: 0.955
normalized growth (locus YKL048C, strain ELM1, stronger effect = lower value): 0.948
normalized growth (locus YKL067W, strain YNK1, stronger effect = lower value): 0.91
normalized growth (locus YKL101W, strain HSL1, stronger effect = lower value): 0.94
normalized growth (locus YKL193C, strain SDS22, stronger effect = lower value): 0.948
normalized growth (locus YKL203C, strain TOR2, stronger effect = lower value): 0.989
normalized growth [5]: 0.784 (active)
normalized growth (locus YLR133W, strain CKI1, stronger effect = lower value): 0.931
normalized growth (locus YLR403W, strain SFP1, stronger effect = lower value): 0.893
normalized growth (locus YML070W, strain DAK1, stronger effect = lower value): 0.891
normalized growth (locus YMR001C, strain CDC5, stronger effect = lower value): 0.937
normalized growth (locus YMR205C, strain PFK2 (second series), stronger effect = lower value): 0.934
normalized growth (locus YMR277W, strain FCP1, stronger effect = lower value): 0.959
normalized growth (locus YNL006W, strain LST8, stronger effect = lower value): 0.955
normalized growth (locus YNL020C, strain ARK1, stronger effect = lower value): 0.912
normalized growth (locus YNL161W, strain CBK1, stronger effect = lower value): 0.953
normalized growth [6]: 0.94
normalized growth (locus YNL207W, strain RIO2, stronger effect = lower value): 0.948
normalized growth (locus YNL222W, strain SSU72, stronger effect = lower value): 0.946
normalized growth (locus YNL307C, strain MCK1 (second series), stronger effect = lower value): 0.941
normalized growth (locus YOL078W, strain AVO1, stronger effect = lower value): 0.946
normalized growth (locus YOL136C, strain PFK27, stronger effect = lower value): 0.887
normalized growth (locus YOR061W, strain CKA2, stronger effect = lower value): 0.895
normalized growth (locus YOR119C, strain RIO1, stronger effect = lower value): 0.943
normalized growth [7]: 0.923
normalized growth (locus YOR329C, strain SCD5, stronger effect = lower value): 0.961
normalized growth (locus YPL031C, strain PHO85, stronger effect = lower value): 0.914
normalized growth (locus YPL153C, strain RAD53, stronger effect = lower value): 0.931
normalized growth (locus YPL204W, strain HRR25, stronger effect = lower value): 0.941
normalized growth (locus YPL209C, strain IPL1, stronger effect = lower value): 0.95
normalized growth [8]: 0.91
normalized growth (locus YPR025C, strain CCL1, stronger effect = lower value): 0.955
normalized growth (locus YPR106W, strain ISR1, stronger effect = lower value): 0.964
normalized growth (locus YPR111W, strain DBF20, stronger effect = lower value): 0.952
normalized growth (strain NNK1, stronger effect = lower value): 0.961
normalized growth (strain TSCII, stronger effect = lower value): 0.947

Cc1c[nH]c2ccccc12
normalized growth [1]: 0.992
normalized growth [2]: 0.979
normalized growth [3]: 0.999
normalized growth [4]: 0.94
normalized growth [5]: 0.945
normalized growth [6]: 0.927
normalized growth [7]: 1
normalized growth [8]: 1.02

Cc1ccccc1/C=C/C1=NCCN1
normalized growth (locus YAL013W, strain DEP1, stronger effect = lower value): 0.997
normalized growth (locus YAL040C, strain CLN3, stronger effect = lower value): 1.09
normalized growth (locus YCL061C, strain MRC1 (second series), stronger effect = lower value): 1.01
normalized growth (locus YDR150W, strain NUM1, stronger effect = lower value): 1.02
normalized growth (locus YDR363W, strain ESC2, stronger effect = lower value): 0.999
normalized growth (locus YER002W, strain NOP16, stronger effect = lower value): 1.01
normalized growth (locus YGR078C, strain PAC10, stronger effect = lower value): 0.982
normalized growth (locus YJR075W, strain HOC1, stronger effect = lower value): 0.997
normalized growth (locus YMR263W, strain SAP30, stronger effect = lower value): 0.995
normalized growth (locus YMR307W, strain GAS1, stronger effect = lower value): 0.978
normalized growth (locus YNL175C, strain NOP13, stronger effect = lower value): 1
normalized growth (locus YNL197C, strain WHI3, stronger effect = lower value): 0.993
normalized growth (locus YNL224C, strain SQS1, stronger effect = lower value): 0.991
normalized growth (locus YOR083W, strain WHI5 (second series), stronger effect = lower value): 0.991
